Measurements reported in PubChem BioAssay.
Active and inactive are the calls of the source. Unless noted, how the calls were made is not given here.

Legend:
[1] = system: XIP peptide (Xip251-270) binding; assay: small-molecule binders of XIP peptide, primary screen, biochemical, small-molecule microarray, fluorescence 635/667 nm, 0.1 µg/mL protein (AID 1182); conditions: fluorescent protein binding, 635 nm, higher = more signal, called active from +8 up or from −8 down
[2] = system: XIP peptide (Xip251-270); assay: small-molecule binders of XIP peptide, primary screen, biochemical, small-molecule microarray, fluorescence 635/667 nm, 0.5 µg/mL protein (AID 1183); conditions: small-molecule microarray binding, fluorescence 635 nm; higher = more signal
[3] = Plasmodium falciparum growth inhibition, primary screen, strain 3D7, DAPI fluorescence, 100 nL (AID 1184);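 further: parasites grown inside human red blood cells in medium with human serum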; conditions: P. falciparum 3D7 growth, 3 d, higher = more signal
[4] = target: Homeobox protein Hox-A13 (Mus musculus) (UniProt Q62424); assay: inhibitors of HoxA13-DNA binding, primary screen, biochemical, fluorescence polarization, labeled oligonucleotide (AID 1185); conditions: 15 min, higher = more signal, called active from +8 up or from −8 down
Chain of Homeobox protein Hox-A13 (Mus musculus) (Q62424 whole entry, looked up): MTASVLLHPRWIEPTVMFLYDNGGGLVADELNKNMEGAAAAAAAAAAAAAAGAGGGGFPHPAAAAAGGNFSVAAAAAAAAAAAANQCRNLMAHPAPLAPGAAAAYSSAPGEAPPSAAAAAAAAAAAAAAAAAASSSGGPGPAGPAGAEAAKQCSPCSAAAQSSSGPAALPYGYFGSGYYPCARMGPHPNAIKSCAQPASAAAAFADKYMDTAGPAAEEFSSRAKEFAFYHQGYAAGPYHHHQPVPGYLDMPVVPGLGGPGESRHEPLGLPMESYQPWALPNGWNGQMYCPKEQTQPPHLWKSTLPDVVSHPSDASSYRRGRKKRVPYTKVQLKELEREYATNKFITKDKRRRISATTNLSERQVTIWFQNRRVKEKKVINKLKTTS

[5] = inhibitors of hydroxyurea-induced Chk1 phosphorylation, primary screen, imaging, HeLa, phospho-Chk1 antibody, percent positive cells (AID 1186); conditions: hydroxyurea-induced phospho-Chk1 immunofluorescence imaging, higher = more signal
[6] = inhibitors of hydroxyurea-induced Chk1 phosphorylation, primary screen, imaging, HeLa, phospho-Chk1 nuclear intensity (AID 1187); conditions: hydroxyurea-induced phospho-Chk1 immunofluorescence imaging, higher = more signal

## CC(C)[C@H]1NC(=O)[C@@]23C(=O)N[C@@H](Cc4ccccc4)C2[C@H](C)[C@@]2(C)O[C@H]2C3/C=C/CCC/C=C/CNC(=O)[C@H](Cc2ccccc2)NC1=O (stereo not given in full)
[1]
  composite z-score: 0.621 (inactive)
[2]
  composite z-score: 0.741
[3]
  z-score: -1.83
[4]
  z-score: -6.22 (inactive)
[5]
  z-score: -0.165 (inactive)
[6]
  z-score: -0.0036 (inactive)

## Cc1c(NC(=O)/C(C#N)=C/c2ccccc2Cl)c(=O)n(-c2ccccc2)n1C
[1]
  composite z-score: -0.0708 (inactive)
[2]
  composite z-score: 0.808
[3]
  z-score: 0.419
[4]
  z-score: -1.68 (inactive)
[5]
  z-score: -0.0018 (inactive)
[6]
  z-score: 0.281 (inactive)

## COc1ccc([Si](C)(C)[C@H]2[C@H](CCO)O[C@@]3(C(=O)N(Cc4ccccc4)c4ccc(N5C(=O)c6ccccc6Oc6ccccc65)cc43)[C@@H]2C)cc1
[1]
  composite z-score: 0.823 (inactive)
[2]
  composite z-score: 0.601
[3]
  z-score: -1.75
[4]
  z-score: -1.76 (inactive)
[5]
  z-score: 0.564 (inactive)
[6]
  z-score: -0.608 (inactive)

## CCOC(=O)C[C@H]1[C@H](OC(=O)c2ccccc2-c2ccccc2)[C@@H](NC(=O)c2ccc3ccccc3n2)c2cc(OCCCO)ccc2N1C(=O)c1ccccc1
[1]
  composite z-score: 0.428 (inactive)
[2]
  composite z-score: 0.04
[3]
  z-score: -1.66
[4]
  z-score: -2.46 (inactive)
[5]
  z-score: 0.342 (inactive)
[6]
  z-score: 0.6 (inactive)

## COc1ccc(C(=O)Nc2cccc(CN3C(=O)[C@]4(O[C@H](CCn5cc([C@H](O)c6ccccc6)nn5)[C@@H]([Si](C)(C)c5ccc(OC)cc5)[C@@H]4C)c4ccccc43)c2)cc1
[1]
  composite z-score: 0.0632 (inactive)
[2]
  composite z-score: 0.497
[3]
  z-score: -2.76
[4]
  z-score: 2 (inactive)
[5]
  z-score: -0.161 (inactive)
[6]
  z-score: -0.0692 (inactive)

## [N-]=[N+]=NCc1ccccc1C[C@]1(C(=O)N2CCOCC2)COC(c2ccc(OCCCO)cc2)=N1
[1]
  composite z-score: 0.15 (inactive)
[2]
  composite z-score: 0.711
[3]
  z-score: -2.2
[4]
  z-score: -4.87 (inactive)
[5]
  z-score: -0.677 (inactive)
[6]
  z-score: -0.718 (inactive)

## COCCOC(=O)N1C(=O)[C@@]2(c3cc(C#CC4(O)CCCCCC4)ccc31)[C@H](C(=O)N1CCN(c3ncccn3)CC1)[C@H]1C(=O)O[C@H](c3ccccc3)[C@H](c3ccccc3)N1[C@@H]2c1ccccc1OCCO
[1]
  composite z-score: 1.01 (inactive)
[2]
  composite z-score: 0.61
[3]
  z-score: -2.07
[4]
  z-score: -0.77 (inactive)
[5]
  z-score: -0.0411 (inactive)
[6]
  z-score: 0.0349 (inactive)

## COc1cc2c(cc1O)C(c1ccc(CN3CCCC3)cc1)N(C)CC2 (stereo not given)
[1]
  composite z-score: -0.389 (inactive)
[2]
  composite z-score: -0.819
[3]
  z-score: -1.58
[4]
  z-score: -2.85 (inactive)
[5]
  z-score: 0.227 (inactive)
[6]
  z-score: 0.129 (inactive)

## COCC(=C=CC[C@H](O)c1cccc(OCCO)c1)C[C@H](O)COCc1ccccc1
[1]
  composite z-score: 0.196 (inactive)
[2]
  composite z-score: -0.524
[3]
  z-score: -1.88
[4]
  z-score: -3.95 (inactive)
[5]
  z-score: -0.0978 (inactive)
[6]
  z-score: 0.443 (inactive)

## C=C(C)C1CCC(C(O)C2C=CC3C(=O)N(C)C(=O)C3N2Nc2cc(OC)c(OC)c(OC)c2)CC1 (stereo not given)
[1]
  composite z-score: 0.287 (inactive)
[2]
  composite z-score: 0.596
[3]
  z-score: -0.593
[4]
  z-score: -5.2 (inactive)
[5]
  z-score: -0.113 (inactive)
[6]
  z-score: -0.431 (inactive)

## CCOC(=O)C=Cc1cc(F)ccc1O
[1]
  composite z-score: 0.198 (inactive)
[2]
  composite z-score: 0.487
[3]
  z-score: -1.65
[4]
  z-score: -0.42 (inactive)
[5]
  z-score: 0.631 (inactive)
[6]
  z-score: -1.13 (inactive)

## C=CCC(OC(C)=O)[C@@H]1[C@@H](N(Cc2ccc(-c3cccc(C(F)(F)F)c3)o2)C(=O)c2cccc3ccccc23)c2cc(OCCCO)ccc2N1C(=O)Cc1ccc(OC)cc1 (stereo not given in full)
[1]
  composite z-score: 0.309 (inactive)
[2]
  composite z-score: 0.456
[3]
  z-score: -2.43
[4]
  z-score: -1.92 (inactive)
[5]
  z-score: -0.48 (inactive)
[6]
  z-score: 0.0284 (inactive)

## CCCCC(=C=CC[C@H](O)c1ccc(OCCO)cc1)C[C@H](O)COCc1ccccc1
[1]
  composite z-score: 0.9 (inactive)
[2]
  composite z-score: 0.1
[3]
  z-score: -1.44
[4]
  z-score: -4.21 (inactive)
[5]
  z-score: -0.122 (inactive)
[6]
  z-score: -0.0784 (inactive)

## CC(=O)n1cc(C(O)C2C=CC3C(=O)N(c4ccccc4)C(=O)C3N2Nc2ccc(C(C)C)cc2)c2ccccc21 (stereo not given)
[1]
  composite z-score: 0.18 (inactive)
[2]
  composite z-score: 0.755
[3]
  z-score: -0.15
[4]
  z-score: -2.7 (inactive)
[5]
  z-score: 0.417 (inactive)
[6]
  z-score: 0.2 (inactive)

## COc1ccc([Si](C)(C)[C@@H]2[C@@H](CC(=O)N3Cc4ccccc4C[C@H]3CO)O[C@]3(C(=O)N(Cc4ccc(N5CCC5=O)cc4)c4ccccc43)[C@H]2C)cc1
[1]
  composite z-score: 1.08 (inactive)
[2]
  composite z-score: 0.682
[3]
  z-score: -2.64
[4]
  z-score: -0.855 (inactive)
[5]
  z-score: -0.169 (inactive)
[6]
  z-score: 0.14 (inactive)

## Cc1ccc([C@H]2C(C(=O)O)=C[C@@H](C(C)(C)C)N2S(=O)(=O)c2ccc(C)cc2)cc1
[1]
  composite z-score: 0.629 (inactive)
[2]
  composite z-score: 0.854
[3]
  z-score: 1.64
[4]
  z-score: -4.73 (inactive)
[5]
  z-score: 0.695 (inactive)
[6]
  z-score: 0.255 (inactive)

## [N-]=[N+]=NCc1ccccc1[C@H]1OC(c2ccc(OCCCO)cc2)=N[C@@]1(Cc1ccccc1)C(=O)NCCN1CCOCC1
[1]
  composite z-score: 0.0723 (inactive)
[2]
  composite z-score: 0.816
[3]
  z-score: -2.28
[4]
  z-score: -0.974 (inactive)
[5]
  z-score: -0.0389 (inactive)
[6]
  z-score: 0.306 (inactive)

## O=C1O[C@H](c2ccccc2)[C@H](c2ccccc2)N2[C@H]1[C@@H](C(=O)N1CCCCCCC1)[C@]1(C(=O)Nc3ccc(C#CC4(O)CCCCCC4)cc31)[C@H]2c1ccc(O)cc1
[1]
  composite z-score: 1.81 (inactive)
[2]
  composite z-score: 0.466
[3]
  z-score: -0.372
[4]
  z-score: 1.68 (inactive)
[5]
  z-score: -0.216 (inactive)
[6]
  z-score: -1.07 (inactive)

## CCOC(=O)C1=CC[C@@H](c2ccccc2)N(S(=O)(=O)c2ccc(C)cc2)[C@H]1C=Cc1ccccc1
[1]
  composite z-score: 0.0537 (inactive)
[2]
  composite z-score: 0.749
[3]
  z-score: -2.01
[4]
  z-score: 1.66 (inactive)
[5]
  z-score: -0.511 (inactive)
[6]
  z-score: -0.645 (inactive)

## CN1C(=O)C2C=CC(C(O)c3ccc(F)cc3)N(NC(=O)OC(C)(C)C)C2C1=O (stereo not given)
[1]
  composite z-score: -0.0758 (inactive)
[2]
  composite z-score: 0.258
[3]
  z-score: -0.383
[4]
  z-score: -2.11 (inactive)
[5]
  z-score: 0.058 (inactive)
[6]
  z-score: -0.173 (inactive)
